uPA generation = qHTS for Inhibitors of Cell Surface uPA Generation; cell surface uPA generation assay, qHTS; Potency, µM (doses to about 38.3 µM), without a hit: at the highest dose activity change, negative = inhibition, actives largely listed as inhibitors; 0.31% of 330,000 active; active = well fitted inhibition curve with a large enough effect; inconclusive = small, poorly fitted or top-dose-only effect; inactive = no such curve, though single readings can be large or run the other way; tested in mouse RAW 264.7 cells; also: potency is read from the fitted curve at half-maximal effect; % is scaled to controls: 0 for no effect and ±100 for the full control effect; nearly all actives have a fitted effect of over 55% in size
ATXN viability = Viability Counterscreen for Primary qHTS for Inhibitors of ATXN expression. Potency, µM (doses to about 56.7 µM), hits mostly cytotoxic. AID 651635, 2014. 0.49% of 400,000 active. S2 cells (HEK-293 line with an ATXN2-luciferase reporter) viability, CellTiter-Fluor protease fluorescence, 24 h; also: potency is read from the fitted curve at half-maximal effect; nearly all actives have a fitted effect of over 40% in size
TGFb inhibitor = qHTS for Inhibitors of TGF-b; Potency, µM (top dose mostly 46.1 µM), for inactives: at the top dose activity, negative = inhibition, hits mostly inhibitors; 1.2% of 410,000 active; HepG2 CAGA-GFP TGF-b/SMAD3 reporter, GFP fluorescence, 18 h; TGF-beta stimulated, 500 pg/mL final; also: potency is read from the fitted curve at half-maximal effect; % is scaled to controls: 0 for no effect and ±100 for the full control effect; nearly all actives have a fitted effect of over 65% in size
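Per well, imaged GFP fluorescence of HEPG2 CAGA-GFP cells gives the signal; cells get compound, then TGF-beta (500 pg/mL final), 18 h at 37 degrees C; %Activity versus -TGF-beta and +DMSO controls.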
ATXN2 expr inh = Primary qHTS for Inhibitors of ATXN expression. HEK-293 ATXN2-luciferase reporter, luminescence, 24 h. Potency, µM (highest dose often 57 µM), without a hit: top-dose activity change, negative = inhibition, actives largely listed as inhibitors. 0.72% of 360,000 active; also: potency is read from the fitted curve at half-maximal effect; % is scaled to controls: 0 for no effect and ±100 for the full control effect; nearly all actives have a fitted effect of over 55% in size
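qHTS (up to 57 uM final) was run with 24 h compound exposure of reporter cells at 37 °C. Each well was multiplexed: SteadyGlo luminescence measured ATXN2-luciferase expression after a fluorogenic Gly-Phe-AFC viability readout (25 uM final).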
HepG2 viability = qHTS for Inhibitors of TGF-b: Cytotox Counterscreen; HepG2 CAGA-GFP viability, ATP luminescence, 18 h; Potency, µM (titrated, usually from 46.1 µM), without a hit: at the highest dose activity change, negative = cytotoxicity, actives largely listed as cytotoxic; 0.76% of 410,000 active; also: potency is read from the fitted curve at half-maximal effect
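CellTiter-Glo luminescence gave cytotoxicity after 18 hours at 37 degrees C. The cells were HepG2 CAGA-GFP in 1% FBS DMEM, stimulated with 500 pg/mL TGF-beta after compound addition. %Activity was normalised to no-cell wells (complete cell-killing) and DMSO (no toxicity), and curves were fitted and classified.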
Giardia kill = Small Molecules that selectively kill Giardia lamblia: qHTS | Giardia lamblia trophozoite viability | activity change, % at 7.66 µM, hits read low | 0.15% of 340,000 active; in the data active = activity change below about -80%; inconclusive = between about -30% and that limit;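 also: parasites exposed to compound for two days anaerobically before the ATP read; % is scaled to controls: 0 for no effect and ±100 for the full control effect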
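Giardia trophozoites, 100 cells per well, were exposed to compounds for 48 hrs at 37 deg C under anaerobic conditions; viability was then read as ATP content by bioluminescence after 15-30 min at room temperature.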
* hit, by the source's call; i = inactive; u = inconclusive; x = not tested or not shown; ! = not confirmed by another sample; [ ] = dose if it differs, or a comment. In the library only some 2.6% were active in any assay of this set; here they are far more common. Unless noted, calls follow the shape of the dose curve; as a rule, active = well fitted curve in the direction sought with a large enough effect; inconclusive = small, poorly fitted or top-dose-only effect, or another doubt; inactive = no such curve, though single readings can be large; an effect the other way counts as inactive or inconclusive.

SMILES	uPA generation	ATXN viability	TGFb inhibitor	ATXN2 expr inh	HepG2 viability	Giardia kill
COC(=O)c1ccccc1NC(=O)c1nc(S(=O)(=O)Cc2cccc(C)c2)ncc1Cl	x	x	-3%	x	4%	x
O=C(CN1CCN(c2ccc(Cl)cc2)CC1)Nc1ccc(Cl)c(C(F)(F)F)c1	x	u	10µM*	u	-40%	x
CC(C)[C@H](NC(=O)Cc1ccccc1)C(=O)OCc1cc(=O)n2c(n1)sc1ccccc12	6%	i	16µM*	6%	-25%	-10
Cc1nc(SCc2nc3ccc(Cl)cc3[nH]2)c2oc3ccccc3c2n1	u	u	7.9µM*	u	-15%	7
Cc1onc(-c2ccccc2Cl)c1-c1nc(-c2ccccn2)no1	0%	i	5%	5%	-27%	-3
COc1ccc(-c2csc3ncnc(N4CCN(c5ccccc5OC)CC4)c23)cc1	4%	u	u	32µM*	-1%	-6
CCOC(=O)C(=O)/C(C#N)=C/Nc1ccccc1	4%	i	-6%	1%	5%	-25
O=C1CCCC2=C1C(c1[nH]ncc1Cl)N=C(Nc1nc3ccccc3o1)N2 (stereo not given)	x	x	x	38%	x	x
Cc1cc(C)n(-c2ccc(C(=O)NCC3Cc4cc(-c5cnccn5)ccc4O3)cc2)n1 (stereo not given)	x	i	x	x	x	x
Cc1cc(=O)oc(C)c1C(=O)O	x	i	18%	-8%	-17%	-11
CCOC(=O)/C(=C\c1cccnc1)C(=O)c1cc(C(C)=O)c(Nc2ccccc2)s1	6%	4.5µM*	2.8µM*	3.5µM*	-89%	-17
OCCN(CCO)c1ccc(/C=C/c2ccnc3ccccc23)cc1	x	x	1%	x	-11%	x
COc1ccc2nc(NC(=O)c3nc(S(=O)(=O)Cc4ccc(C)cc4)ncc3Cl)sc2c1	x	x	4.5µM*	x	-100%	x
CCOC(=O)c1ccc(NC(=O)c2c(NCc3cc(OC)c(OC)cc3OC)sc3c2CCCC3)cc1	x	32µM*	0%	-19%	-26%	x
Cc1ccc(Sc2c(C)nn(C(=O)c3ccc(Br)cc3)c2C)cc1	x	i	-14%	13%	-27%	x
NNC(=O)c1ccc(C(=O)N(c2ccccc2)c2ccccc2)cc1	x	x	-3%	x	-40%	x
O=C(Nc1nnc(-c2ccc3c(c2)CCCC3)o1)c1ccc(Cl)cc1Cl	u	40µM*	u	u	-4%	-1
COc1cc(C)c(Sc2cnc(NC(=O)c3ccc(CNC(C)C(C)(C)C)cc3)s2)cc1C(=O)N1CCN(C(C)=O)CC1 (stereo not given)	x	x	x	8.6µM*	x	x
COc1cc(/C=C/c2nc(-c3ccccc3O)n[nH]2)cc(OC)c1OC	-2%	i	u	-9%	11µM*	-4
COC(=O)c1ccccc1COc1cccn2c(N(C)Cc3cccs3)c(C)nc12	x	i	u	18µM*	-41%	x
CCCCN(C=O)c1c(CC)nc2ccc(C(=O)Nc3cc(-c4ccccc4)ccc3OC)cn12	x	i	7.1µM*	u	-11%	x
CC(=O)NC1CC2CCCC(C1)N2C(=O)Nc1ccc(Cl)c(C(F)(F)F)c1 (stereo not given)	-4%	i	u	-3%	1%	-7
O=S(=O)(Nc1ccccc1)c1ccc(-c2cnc(C3CC3)o2)cc1	u	i	u	x	-47%	13
CCN(CC)C(=O)Oc1ccc(Cl)c2cccnc12	-1%	i	-16%	4%	-8%	1
COc1cccc(CN2CCOc3ccc(C(O)c4cccnc4)cc3C2)c1 (stereo not given)	x	i	x	x	x	x
SMILES	uPA generation	ATXN viability	TGFb inhibitor	ATXN2 expr inh	HepG2 viability	Giardia kill
O=C1c2cccc(NCCNCCO)c2C(=O)c2cccc(NCCNCCO)c21	-9%	18µM*	u	4.5µM*	-12%	10
CC1(C)C(N(O)C(=O)Nc2ccc(Cl)cc2)N(c2ccc(Cl)cc2)C(=O)N1CC(=O)NN=CC=Cc1ccc([N+](=O)[O-])o1 (stereo not given)	x	x	x	34µM*	x	x
Cc1ccc(C(C[N+](=O)[O-])c2c(N)n(C)c(=O)n(C)c2=O)cc1 (stereo not given)	10µM*	u	u	-19%	-90%	-14
COc1ccc(-c2onc(C)c2C)cc1S(=O)(=O)NCC1CCN(Cc2cc(C)ccc2C)CC1	x	x	u	x	16µM*	x
NC1(C#Cc2ccc3c(=O)c4ccccc4sc3c2)CCCCC1	3%	i	-18%	1%	-34%	-8
CC(C)c1cc(NC(=O)CCl)on1	6.3µM*	u	u	x	-50%	7
CC(C)C[C@H]1CN([C@@H](Cc2ccccc2)CN2CCC[C@@H]2CN2C(=O)C(=O)NC[C@@H]2Cc2ccc(O)cc2)C(=O)C(=O)N1CC1CCCCCC1	x	u	u	9%	-9%	x
O=C(Nc1ccc(N2CCOCC2)c(Cl)c1)c1cc(F)c(F)cc1Cl	4%	i	-4%	15%	-28%	4
O=C(CSc1c2c(nc3cc(Cl)ccc13)CCCC2)NCCCN1CCOCC1	u	u	u	x	-42%	-3
Cc1[nH]c2ccccc2c1/C=C/c1cc[n+](C)cc1	-1%	i	92%	-15%	0%	-9
O=C1C[C@H]2C=CCc3cccc(c32)CN1Cc1cccc(F)c1	x	x	-19%	x	-17%	x
COc1cc2nc(N3CCCN(C)CC3)nc(NC3CCN(C)C3)c2cc1OC (stereo not given)	x	x	u	x	-9%	x
COc1ccc(CCC(C)=O)cc1	x	i	x	6%	x	x
CNC(=O)c1c(-c2ccc(F)cc2)oc2cc(N(CCO)S(C)(=O)=O)c(C3CC3)cc12	x	x	x	-19%	x	x
O=C(C#Cc1ccccc1)c1ccco1	-5%	u	3.2µM*	u	11µM*	3
C/C(=N\Nc1ccc([N+](=O)[O-])cc1)c1ccc(C#N)cc1	-1%	i	-8%	10%	-19%	-5
CCOc1ccc(Br)cc1C1=CC(=O)C[C@H](c2ccc(OC)cc2)C1	2.8µM*	i	u	-5%	-1%	5
Cc1cccc(NC(=O)c2onc3c2CCCC3)n1	4µM*	i	11%	-25%	-98%	u

Assay outcomes from PubChem.
